Test results taken from the supplement of paper PMC13380429.
Structures can show the parent of a compound that is named as a salt. Values without a mark were called inactive.

Tested on: Vero E6 infected with SARS-CoV-2
Assay: inhibition of SARS-CoV-2 cytopathic effect; higher = more antiviral protection, active = above 15
Settings: 48 h

Row | SMILES | inhibition of SARS-CoV-2 cytopathic effect (1 nM) [%] | inhibition of SARS-CoV-2 cytopathic effect (8.33 nM) [%] | inhibition of SARS-CoV-2 cytopathic effect (100 nM) | inhibition of SARS-CoV-2 cytopathic effect (833.33 nM) | inhibition of SARS-CoV-2 cytopathic effect (10000 nM)
1 | CCOCCOc1ccccc1C(N)=O [etosalamide] | -2.2 | -0.59 | -5.45% | -5.67% | -2.33%
2 | CCCc1ccc(C(=O)O)cc1 [4-propylbenzoic-acid] | -0.54 | 0.51 | -0.57% | -0.84% | 1.58%
3 | Cc1ncc(-c2csc(N=C(N)N)n2)[nH]1 [zaltidine] | 2.21 | -0.85 | -3.06% | -1.56% | -0.54%
4 | C[C@](N)(Cc1ccc(O)c(O)c1)C(=O)O [methyldopa] | -0.96 | 0.87 | -0.52% | -1.66% | 0.52%
5 | Cc1ncc(CSSCc2cnc(C)c(O)c2CO)c(CO)c1O [pyritinol] | -0.56 | 1.16 | 2.92% | 1.42% | 0.94%
6 | O=C(Nc1ccccc1C(=O)NC1CCCCNC1=O)c1cc2ccccc2s1 (stereo not given) | -1.69 | -3.72 | -3.22% | -1.52% | -0.14%
7 | CCOC(=S)SSC(=S)OCC [dixanthogen] | -1.96 | -1.61 | -1.47% | -0.83% | 1.23%
8 | Cc1onc(-c2ccccc2Cl)c1C(=O)N[C@@H]1C(=O)N2[C@@H]1SC(C)(C)[C@@H]2C(=O)O [cloxacillin] | 2.33 | -1.52 | 0.8% | 3.43% | 1.27%
9 | O=C1OC(c2ccc(O)cc2)(c2ccc(O)cc2)c2ccccc21 [phenolphthalein] | -1.78 | 2.66 | -1.09% | -0.27% | 0.56%
10 | CN1CCCC(CN2c3ccccc3Sc3ccccc32)C1 (stereo not given) [mepazine] | -2.3 | 3.28 | 3.56% | -2.75% | 5.75%
11 | O=C(O)CCCNC(=O)c1cccnc1 [pikamilone] | 0.18 | -2.74 | -0.01% | 0.63% | -1.86%
12 | O=C(C(c1ccccc1)c1ccccc1)N1CCN(CC(O)COc2cccc3ncccc23)CC1 (stereo not given) [dofequidar] | -0.98 | 4.84 | -1.1% | -0.87% | 1.44%
13 | CN(C)CC[C@@](O)(c1ccccc1)c1ccccc1Cl [clofedanol] | 1.53 | 1.3 | 1.86% | 1.12% | 2.42%
14 | CNC(=O)c1cccc2cc(Oc3ccnc4cc(OCC5(N)CC5)c(OC)cc34)ccc12 [lucitanib] | 0.14 | 2.44 | 1.47% | 2.09% | 2.58%
15 | CCCCCCCCCCCCCCCC(=O)OC[C@@H](NC(=O)C(Cl)Cl)[C@H](O)c1ccc([N+](=O)[O-])cc1 [chloramphenicol-palmitate] | 0.12 | 0.68 | -1.3% | -1.25% | 0.57%
16 | NC(=O)c1ccc([N+](=O)[O-])cc1Cl [aklomide] | -0.14 | 0.27 | 2% | 1.45% | 0.79%
17 | CCCCCCCCCCCCCCCC(=O)OC(C)C [isopropyl-palmitate] | -1.17 | -0.59 | 0.66% | 1.48% | -2.42%
18 | COc1ccc(-c2ccc(=N)n(CCCC(=O)O)n2)cc1 [gabazine] | 0.8 | 2.86 | 5.99% | -1.31% | -0.62%
19 | N#CN=C(NCCCCCCOc1ccc(Cl)cc1)Nc1ccncc1 | 0.77 | -0.03 | -4.25% | -15% | -17.4%
20 | CC[C@H]1OC(=O)[C@H](C)C(=O)[C@H](C)[C@@H](O[C@@H]2O[C@H](C)C[C@H](N(C)C)[C@H]2O)[C@](C)(OC)C[C@@H](C)C(=O)[C@H](C)[C@H]2N(CCCCn3cnc(-c4cccnc4)c3)C(=O)O[C@]12C [telithromycin] | -2.13 | -0.46 | -1.7% | 0.65% | -0.07%

Row | SMILES | inhibition of SARS-CoV-2 cytopathic effect (1 nM) [%] | inhibition of SARS-CoV-2 cytopathic effect (8.33 nM) [%] | inhibition of SARS-CoV-2 cytopathic effect (100 nM) | inhibition of SARS-CoV-2 cytopathic effect (833.33 nM) | inhibition of SARS-CoV-2 cytopathic effect (10000 nM)
21 | N=C(N)NCCN1CCCCCCC1 [guanethidine] | 1.98 | 0.59 | 4.01% | 2.31% | 0.3%
22 | O=C(Nc1ccc([N+](=O)[O-])cc1O)Nc1ccccc1Br | 0.2 | -0.25 | -0.6% | 0.15% | -2.06%
23 | COc1ccc(C(C)(C)C)cc1CN[C@H]1C2CCN(CC2)[C@H]1C(c1ccccc1)c1ccccc1 [maropitant] | 2.55 | 0.73 | -1.99% | -1.66% | 12.5%
24 | CC[C@H](C)C[C@H](C)CCCCCCCCC(=O)N[C@H]1C[C@@H](O)[C@@H](NCCN)NC(=O)[C@@H]2[C@@H](O)CCN2C(=O)[C@H]([C@H](O)CCN)NC(=O)[C@H]([C@H](O)[C@@H](O)c2ccc(O)cc2)NC(=O)[C@@H]2C[C@@H](O)CN2C(=O)[C@H]([C@@H](C)O)NC1=O [caspofungin] | 0.56 | 0.765 | -1.58% | 0.425% | 5.37%
25 | Clc1ccccc1C(c1ccccc1)(c1ccccc1)n1ccnc1 [clotrimazole] | -0.06 | -0.06 | -0.28% | 0.61% | 2.73%
26 | O=c1cc(-c2ccc(O)c(O)c2)oc2cc(O)cc(O)c12 [luteolin] | 1.96 | 0.53 | -1.61% | -0.15% | 7.72%
27 | O=C(O)c1cccnc1 [niacin] | 1.07 | 0.1 | 0.52% | 0.71% | 4.53%
28 | CC(C)C[C@H](NC(=O)CNC(=O)c1cc(Cl)ccc1Cl)B1OC(=O)C(CC(=O)O)(CC(=O)O)O1 [ixazomib-citrate] | 2.06 | 1.34 | 22.3% (active) | 29% (active) | 20.8% (active)
29 | N#CC1(c2ccc(NC(=O)c3cccnc3NCc3ccncc3)cc2)CCCC1 [apatinib] | 1.27 | 0.67 | 0.81% | 0.23% | -0.18%
30 | Oc1nc(O)c2cn[nH]c2n1 [oxypurinol] | -1.15 | -1.53 | -2.43% | -2.52% | 1.11%
31 | COc1ccccc1N1CCN(CCCCNC(=O)c2ccc(-c3ccc(C(C)=O)cc3)cc2)CC1 | -1.49 | -3.1 | -4.98% | -6.69% | -6.57%
32 | C=CCOc1ccccc1OCC(O)CNC(C)C (stereo not given) [oxprenolol] | 1.58 | -0.87 | -1.99% | -0.79% | -0.79%
33 | CCN1CCCC1=O [1-ethyl-2-pyrrolidone] | -1.68 | 2.91 | 3.54% | -0.7% | -2.48%
34 | C[n+]1ccc(C(=O)NCc2ccccc2)cc1 [enisamium-iodide] | -0.64 | 7.37 | -0.6% | 4.79% | 0.11%
35 | CN(C)CC/C=C1/c2ccccc2COc2ccc(CC(=O)O)cc21 [Olopatadine hydrochloride (Opatanol)] | 1.34 | 1.55 | 1.65% | 6.26% | 0.26%
36 | CC(C)(C)c1cc(NC(=O)Nc2ccc(-c3cn4c(n3)sc3cc(OCCN5CCOCC5)ccc34)cc2)no1 [quizartinib] | -1.91 | -0.28 | 0.83% | -4.72% | -4.89%
37 | COc1ccc2cc1Oc1ccc(cc1)C[C@H]1c3c(cc4c(c3Oc3cc5c(cc3OC)CCN(C)[C@@H]5C2)OCO4)CCN1C [cepharanthine] | -0.29 | -1.27 | -1.35% | -2.66% | 21.3% (active)
38 | CN/C(=N\S(=O)(=O)c1ccc(Cl)cc1)N1C[C@H](c2ccccc2)C(c2ccc(Cl)cc2)=N1 (racemic) | -2.29 | -0.66 | -0.25% | 1.24% | -3.73%
39 | CC1Sc2c(C(=O)O)c(=O)c3cc(F)c(N4CCNCC4)cc3n21 (stereo not given) [ulifloxacin] | -1.7 | -1.36 | -3.62% | 1.61% | -0.79%
